a7 integrin act: qHTS for Activators of Integrin-Mediated Alleviation for Muscular Dystrophy | alpha7betagal myoblasts, beta-gal FDG fluorescence, 48 h | Potency, µM (titrated, usually from 38.3 µM), actives largely listed as activators | 0.064% of 350,000 active | AID 624291, 2012; also: nearly all actives have a fitted effect of over 60% in size
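Alpha7betagal+/- myoblasts (passage 13) were plated 16-24 hr, then exposed to compounds (1:260 dilution of DMSO stock) for 48 hours at 37C. After MPER lysis, β-galactosidase reporter activity was read as FDG fluorescence (ex 480/em 540) after 30 minutes.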
mIDH1 inhibitor: qHTS for Inhibitors of mutant isocitrate dehydrogenase 1 (IDH1): qHTS; IDH1-R132H enzyme, NADPH consumption, diaphorase/resazurin fluorescence; Potency, µM (top dose mostly 76.6 µM), hits mostly inhibitors; 0.093% of 390,000 active; Isocitrate dehydrogenase [NADP] cytoplasmic (Homo sapiens), O75874; also: nearly all actives have a fitted effect of over 65% in size
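IDH1-R132H (0.5 ug/mL) preincubated 30 min with compound, then NADPH (0.016 mM) and alpha-KG (2 mM) added; 80 min at RT, pH 7.5. Remaining NADPH coupled via diaphorase/resazurin to fluorescence (540/590 nm); concentration-response curves normalized to no-enzyme control.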
DRD3 antagonist: qHTS of D3 Dopamine Receptor Antagonist: qHTS; D3R cells, DiscoveRx beta-arrestin luminescence, antagonist mode; hits give low values; max response, negative = inhibition, %; 2.5% of 360,000 active; AID 652054, 2013; in the data active = max response below about -50%
Target sequence (P35462 whole entry, looked up): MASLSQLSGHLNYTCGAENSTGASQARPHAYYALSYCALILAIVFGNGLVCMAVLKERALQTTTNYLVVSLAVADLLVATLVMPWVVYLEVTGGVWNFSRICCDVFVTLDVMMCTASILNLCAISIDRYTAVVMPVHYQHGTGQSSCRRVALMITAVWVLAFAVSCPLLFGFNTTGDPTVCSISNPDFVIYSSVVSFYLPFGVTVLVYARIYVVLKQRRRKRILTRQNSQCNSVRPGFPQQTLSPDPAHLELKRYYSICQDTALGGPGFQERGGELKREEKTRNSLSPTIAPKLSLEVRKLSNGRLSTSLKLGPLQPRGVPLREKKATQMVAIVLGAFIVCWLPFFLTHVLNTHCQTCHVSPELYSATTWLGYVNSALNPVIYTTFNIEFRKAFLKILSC
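Cells expressing the human receptor were seeded at 1500 cells/well, incubated overnight at 37 degrees C in 5% CO2, then exposed to library compounds with dopamine controls for 90 minutes at 37 degrees C before luminescent detection.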
B2AR arrestin: qHTS assay of beta-arrestin-biased ligands of beta2-adrenergic receptor; Potency, µM (series often up to 46.1 µM), hits mostly activators; 0.02% of 330,000 active; beta-arrestin recruitment to beta2AR, cell-based reporter; Beta-2 adrenergic receptor (Homo sapiens), P07550; also: nearly all actives have a fitted effect of over 65% in size
DRD3 agonist: qHTS of D3 Dopamine Receptor Agonist: qHTS; D(3) dopamine receptor (Homo sapiens), P35462; D3R DiscoveRx beta-arrestin cells, luminescence, 90 min; max activation, %; 0.58% of 410,000 active; in the data active = max activation above about 30%
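Cells at 1500/well, incubated overnight, then treated with pinned compounds (dopamine as control) for 90 min at 37 degrees C. DiscoveRx reagent added for 30 - 60 minutes at room temperature; luminescence read.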
Large screens that a line does not name were inactive; ! = a repeat was not active. An excerpt weighted towards active compounds, which were near 2.9% of everything screened. Unless noted, calls follow the shape of the dose curve; as a rule, active = well fitted curve in the direction sought with a large enough effect; inconclusive = small, poorly fitted or top-dose-only effect, or another doubt; inactive = no such curve, though single readings can be large; an effect the other way counts as inactive or inconclusive.

Cc1ccccc1CN1CCN(CCCc2ccccc2)C(CCO)C1 (configuration not stated)	DRD3 antagonist -78.1
CCCCc1oc2ccc(NS(C)(=O)=O)cc2c1C(=O)c1ccc(OCCCN(CCCC)CCCC)cc1	none (no result: a7 integrin act, mIDH1 inhibitor, DRD3 antagonist, B2AR arrestin)
O=C(CN1CCC(C(=O)c2ccc(F)cc2)CC1)Nc1ccc(F)cc1	DRD3 antagonist -71
CCc1ccc(NC(=O)CSc2nccn2C2CCCC2)cc1	none (no result: a7 integrin act, DRD3 antagonist, B2AR arrestin)
COC(=O)c1cc(O)cc(OC)c1Oc1cc(C)cc(O)c1C(=O)O	DRD3 antagonist inconclusive
O=C(Cn1cnc2onc(-c3ccc(F)cc3)c2c1=O)Nc1cccc(C(F)(F)F)c1	none (no result: a7 integrin act, DRD3 antagonist, B2AR arrestin)
Cc1ccc(-n2nc(C)c3c2OC(N)=C(C#N)C3c2ccncc2)cc1 (configuration not stated)	none
O=C1CC(=C2c3ccccc3-c3ccccc32)C(=O)N1CCCCN1CCN(c2ccccc2)CC1	DRD3 antagonist -55.0
O=C(c1cccc([N+](=O)[O-])c1)N1CCN(C/C=C/c2ccccc2)CC1	DRD3 agonist 31.5
Cc1cc(NCc2ccc(Cl)cc2)n2cnnc2n1	none (no result: a7 integrin act, mIDH1 inhibitor, DRD3 antagonist, B2AR arrestin)
CCCCC/C(C=O)=C\c1ccccc1	none (no result: a7 integrin act, mIDH1 inhibitor, DRD3 antagonist, B2AR arrestin)
CCCCN1CC(=O)N2[C@@H]3c4cc(OC)ccc4OC[C@@H]3[C@H](C(=O)OCC)[C@]2(C)C1=O	DRD3 agonist 49 (no result: B2AR arrestin)
Cc1cc(C)c2c(n1)sc1c(=O)n(-c3ccccc3C(F)(F)F)nnc12	none (no result: a7 integrin act, DRD3 antagonist, B2AR arrestin)
COc1ccc(N2CCN(C(=O)C(C)n3nc(C)c4sc5ccccc5c4c3=O)CC2)cc1 (configuration not stated)	none (no result: a7 integrin act, DRD3 antagonist, B2AR arrestin)
Cc1[nH]c2ccccc2c1CCNC(=O)c1ccc2c(c1[N+](=O)[O-])C(=O)c1ccccc1C2=O	DRD3 antagonist -85
COc1ccc(CNC(=O)CSc2n[nH]c(-c3ccc(OC)cc3)n2)cc1	none (no result: a7 integrin act, DRD3 antagonist, B2AR arrestin)
Cc1ccc(S(=O)(=O)Nc2ccc3c(c2)nc2n3CCN(Cc3ccccc3)C2)cc1	DRD3 antagonist -51
Cc1cc(C)cc(C(=O)Oc2cc(C)[nH]c(=O)c2[N+](=O)[O-])c1	none
Cc1nc(SCC(=O)N2CCN(c3ccccc3)CC2)c2oc3ccccc3c2n1	DRD3 agonist 42
Cc1ccc(-c2nc3ccccc3[nH]2)cc1NC(=O)COc1ccccc1[N+](=O)[O-]	none (no result: a7 integrin act, DRD3 antagonist, B2AR arrestin)
O=C(NCCCCNCCCNC(=O)c1ccccc1)c1ccccc1	DRD3 antagonist -51
COc1ccc(NC(=O)c2ccc(C)cc2Cl)c([N+](=O)[O-])c1	DRD3 antagonist -62.8
O=C1NC[C@H](Cc2ccc(O)cc2)N(C[C@@H]2CCCN2C[C@H](Cc2ccc(O)cc2)N2C[C@H](Cc3ccccc3)N(CC3CCCCCC3)C(=O)C2=O)C1=O	none (no result: a7 integrin act, mIDH1 inhibitor, B2AR arrestin)
CCc1ccc(NC(=O)CSC2=Nc3ccccc3C3=NC(CC(=O)NCc4ccc5c(c4)OCO5)C(=O)N23)cc1 (configuration not stated)	none (no result: a7 integrin act, DRD3 antagonist, B2AR arrestin)
O=C1CCCC(O)=C1C(C#Cc1ccccc1)C1=C(O)CCCC1=O	DRD3 antagonist -61.4
Cc1cccc(C)c1NC(=O)NCCCN1CCN(c2ccccc2)CC1	DRD3 antagonist inconclusive, DRD3 agonist 38.1
COc1ccc(CN2CCN(c3ccccn3)CC2)c(OC)c1C	DRD3 antagonist -55.9!
COCCn1c(-c2ccc(OC)cc2)cnc1SCC(=O)Nc1cc(C)on1	DRD3 antagonist -70
CCc1nc2ccc(C(=O)N3CCCCC3)cn2c1N(CCC(C)C)CCN(C)C	DRD3 agonist 53 (no result: a7 integrin act, mIDH1 inhibitor, B2AR arrestin)
O=c1[nH][nH]c(C(F)(F)F)c1C=Nc1ccc(Cl)cc1	none
CCCCC(c1nnnn1CCOC)N1CCN(CC)CC1 (configuration not stated)	DRD3 antagonist -68
C=CCc1ccccc1OCC(O)CN1CCN(Cc2ccc3c(c2)OCO3)CC1 (configuration not stated)	DRD3 antagonist -89!
Clc1ccc2nc(NCc3ccccc3)c3nncn3c2c1	none (no result: a7 integrin act, mIDH1 inhibitor, DRD3 antagonist, B2AR arrestin)
COc1cc(C(=O)N/N=C/c2cc([N+](=O)[O-])cs2)cc(OC)c1OC	DRD3 antagonist -50
COc1ccccc1OCC1CNC(=O)O1 (configuration not stated)	none (no result: a7 integrin act, mIDH1 inhibitor, DRD3 antagonist, B2AR arrestin)
CCOc1ccc(NC(=O)c2c(C)nn(-c3ccc(F)cc3)c2-n2cccc2)cc1	none (no result: a7 integrin act, DRD3 antagonist, B2AR arrestin)
O=C(N/N=C/c1cc([N+](=O)[O-])ccc1O)C1C2CCCCC21 (configuration not stated)	none (no result: a7 integrin act, mIDH1 inhibitor, DRD3 antagonist, DRD3 agonist)
COc1cccc(N2CCN(c3ncnc4c3c(-c3ccccc3)cn4-c3ccc(F)cc3)CC2)c1	none (no result: a7 integrin act, DRD3 antagonist, B2AR arrestin)
CCOc1ccc(C(=O)c2cn(Cc3ccc(Cl)cc3)c3cc(OC)c(OC)cc3c2=O)cc1	none (no result: a7 integrin act, DRD3 antagonist, B2AR arrestin)
CSc1ccc(CN2CCC(C)(Oc3cccc(C#N)c3)C2)cc1 (configuration not stated)	DRD3 antagonist inconclusive (no result: a7 integrin act, mIDH1 inhibitor, B2AR arrestin)
CCn1c(N2CCN(S(=O)(=O)c3ccc(OC)cc3)CC2)nc2ccccc21	DRD3 agonist 36
CC1CCN(C(=O)Cn2cc(SCC(=O)Nc3ccccc3C(F)(F)F)c3ccccc32)CC1	none (no result: a7 integrin act, DRD3 antagonist, B2AR arrestin)
CC(C)c1ccc(NC(=O)C2CCCN(S(=O)(=O)c3cccc4cccnc34)C2)cc1 (configuration not stated)	none (no result: a7 integrin act, DRD3 antagonist, B2AR arrestin)
CCCCCCCCCCCCCCCC(=O)OC[C@H](O)[C@H]1OC(=O)C(O)=C1O	none (no result: a7 integrin act, mIDH1 inhibitor, DRD3 antagonist, B2AR arrestin)
CCOc1ccc(C2c3[nH]c4ccccc4c3CCN2C(=O)CSc2ccccc2)cc1 (configuration not stated)	none (no result: a7 integrin act, DRD3 antagonist, B2AR arrestin)
COc1cccc(/C=N/NC(=S)Nc2cccc(S(=O)(=O)N(C)C)c2)c1	B2AR arrestin 18µM
COc1cccc2oc(-c3ccco3)cc(=O)c12	DRD3 antagonist -54
O=C(NC(=S)N1CCN(C/C=C/c2ccccc2)CC1)c1ccco1	none
CCOc1nc(C)ccc1-c1noc(-c2ccccc2OC)n1	none
Cc1ccc(NC(=S)NC2CCN(Cc3ccccc3)CC2)cc1C	DRD3 antagonist -52
Cc1ccc(-c2noc(CCC(=O)NC3CCN(Cc4ccccc4)CC3)n2)cc1	none
COc1ccc(CN2C3CCCC2CC(NC(=O)Nc2ccccc2)C3)cc1 (configuration not stated)	DRD3 antagonist -63.8
COc1ccc(N(C(=O)Cc2cccs2)C(C(=O)NC2CCCC2)c2ccncc2)cc1OC (configuration not stated)	none
COc1ccc(-c2nc3sc(CCNS(=O)(=O)c4ccccc4)c(C)n3n2)cc1	none (no result: a7 integrin act, DRD3 antagonist, B2AR arrestin)
Cc1ccc(C(=O)C2CCN(CC(=O)Nc3ccc4c(c3)OCCO4)CC2)cc1	DRD3 antagonist -70
